Sfp PPTase inh = Sfp phosphopantetheinyl transferase inhibition | Biochemical Sfp PPTase activity, qHTS | hit rate 3.5% among 310,000 | Potency, µM, actives largely listed as inhibitors | AID 1490;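 also: the enzyme is Sfp with the accession as filed and its product quenches rhodamine fluorescence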
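Sfp 15 nM + cpd, 15 min RT; start w/ rhodamine-CoA 5 uM, BHQ-2-YbbR 12.5 uM (final); 50 mM Hepes pH 7.6, 10 mM MgCl2, 0.01% NP-40, 0.01% BSA; read 525/598 nm at 0 and 30 min.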
JMJD2A Tudor = inhibitors of human JMJD2A Tudor domain; O75164; AlphaScreen JMJD2A-Tudor / H3K4me3 peptide binding; Potency, µM (highest dose often 114 µM), hits mostly inhibitors; hit rate 4.4% among 390,000; AID 504339; also: nearly all actives have a fitted effect of over 50% in size
G9a block = G9a (human) methyltransferase inhibition; AID 504332; G9a H3K9 monomethylation, AlphaScreen, 2 h; Potency, µM (doses to about 102 µM), actives largely listed as inhibitors; hit rate 8.8% among 350,000; Q96KQ7; also: nearly all actives have a fitted effect of over 75% in size
Target sequence (Q96KQ7 913-1193 limits assumed): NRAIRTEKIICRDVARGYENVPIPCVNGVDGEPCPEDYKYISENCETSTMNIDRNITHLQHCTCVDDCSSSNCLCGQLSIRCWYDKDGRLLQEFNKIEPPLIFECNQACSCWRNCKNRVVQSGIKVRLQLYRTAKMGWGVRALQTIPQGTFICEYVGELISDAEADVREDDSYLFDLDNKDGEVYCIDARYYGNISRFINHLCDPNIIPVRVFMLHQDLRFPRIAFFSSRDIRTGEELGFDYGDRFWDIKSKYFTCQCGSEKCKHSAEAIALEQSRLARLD
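AlphaScreen read-out: biotin-H3K9 peptide (500 nM) methylation by 20 nM enzyme with 20 uM SAM, 2 h at room temperature after 15 min compound preincubation; anti-monomethyl H3K9 antibody plus donor/acceptor beads, 10 min dark.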
HP1b chromo inh = blocks HP1-beta chromodomain binding to methylated histone tails | AID 540317 | hit rate 0.56% among 390,000 | P83916 | Potency, µM (series often up to 114 µM), actives largely listed as inhibitors | AlphaScreen HP1-beta / biotin-H3K9me3 peptide binding; also: nearly all actives have a fitted effect of over 70% in size
Target sequence (P83916 whole entry, looked up): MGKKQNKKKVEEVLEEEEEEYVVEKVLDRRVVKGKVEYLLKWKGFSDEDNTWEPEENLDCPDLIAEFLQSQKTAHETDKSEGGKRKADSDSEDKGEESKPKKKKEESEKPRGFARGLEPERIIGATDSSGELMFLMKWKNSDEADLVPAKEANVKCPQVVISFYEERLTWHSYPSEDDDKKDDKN
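Compound inhibition of the preformed complex between 50 nM HP1-beta and 50 nM biotinylated H3K9me3 peptide was read by AlphaScreen. Buffer was PBS pH 7.4 with 0.01% Tween-20. Incubations ran 30 min at room temperature, with 10 ug/mL donor/acceptor beads.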
BAZ2B inh = inhibitors of human BAZ2B bromodomain. Q9UIF8. AlphaScreen BAZ2B-H3K14Ac peptide displacement. Potency, µM (series often up to 114 µM), actives largely listed as inhibitors. hit rate 4.4% among 360,000; also: nearly all actives have a fitted effect of over 60% in size
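BAZ2B 50 nM plus b-H3(5-23)K14Ac 50 nM, PBS pH 7.4/0.01% Tween-20, 30 min RT; compound added (max 110 uM), 30 min RT; streptavidin donor/Ni-chelate acceptor beads 10 ug/mL final, 20 min dark; AlphaScreen read.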
Of the large screens only hits and unclear results are named; the others gave an inactive call; ! = repeats disagree. Shown are actives, neighbours in structure and some others; about 12% of the full set was active somewhere. Calls follow the shape of the dose curve; as a rule, active = well fitted curve in the direction sought with a large enough effect; inconclusive = small, poorly fitted or top-dose-only effect, or another doubt; inactive = no such curve, though single readings can be large; an effect the other way counts as inactive or inconclusive.

CC(C)C(=O)Nc1sc2c(c1-c1nc3ccccc3[nH]1)CCCC2	G9a block 14µM
CC1=C(C)C(=O)C(N2CCOCC2)=CC1=O	G9a block 45µM, BAZ2B inh inconclusive
COc1ccc(OC)c(Nc2c3ccccc3nc3ccccc23)c1	JMJD2A Tudor 22.4µM, HP1b chromo inh inconclusive, BAZ2B inh 50.1µM
CC1=C(/C=C/C(C)=C/C=C/C(C)=C\CO)C(C)(C)CCC1	G9a block 25µM (no result: JMJD2A Tudor, HP1b chromo inh, BAZ2B inh)
C=CCn1c(-c2c[nH]c3ccccc23)n[nH]c1=S	JMJD2A Tudor 6.3µM, G9a block 4µM
Cc1sc2ncnc(N3CCCC(C)C3)c2c1C (stereo not given)	G9a block 56.2µM
Cc1ccc(/C=N/n2cc(-c3ccccc3)[nH]c2=S)s1	Sfp PPTase inh 31.6µM, JMJD2A Tudor inconclusive, G9a block inconclusive
COc1ccc(N2CCN(c3nc(-c4cccs4)nc4ccccc34)CC2)cc1	JMJD2A Tudor inconclusive, G9a block 20µM, HP1b chromo inh inconclusive, BAZ2B inh inconclusive
O=C(NCCc1nc2ccccc2[nH]1)/C(=C/c1ccc(F)cc1)NC(=O)c1ccco1	none
CCN1CCN(C(=O)c2ccc3c(c2)c(C)c(C)n3Cc2ccccc2)CC1	JMJD2A Tudor inconclusive, G9a block 35µM, HP1b chromo inh inconclusive, BAZ2B inh inconclusive
O=C(CCCSc1ccc(Cl)cc1)Nc1cc(S(=O)(=O)N2CCOCC2)ccc1O	JMJD2A Tudor 56.2µM, G9a block inconclusive, HP1b chromo inh inconclusive, BAZ2B inh inconclusive (no result: Sfp PPTase inh)
Cc1ccc(C)c(N2N=C(C(=O)Nc3ccccc3N3CCOCC3)CCC2=O)c1	BAZ2B inh inconclusive (no result: Sfp PPTase inh)
Cc1ccccc1OCCCN1CCOCC1	none
N=c1c(-c2nc3ccccc3[nH]2)cc(C(=O)c2cccs2)nn1-c1ccccc1	BAZ2B inh inconclusive
CN1CCN(CCCNC(=O)c2ccc3c(c2)N(Cc2ccccc2)CCS3)CC1	JMJD2A Tudor inconclusive, G9a block 79µM
CCN(C(=O)COC(=O)c1ccc2[nH]c(C)c(C)c2c1)c1c(N)n(Cc2ccccc2)c(=O)[nH]c1=O	none (no result: Sfp PPTase inh, G9a block, BAZ2B inh)
COc1ccccc1CNc1cc(-c2ccccc2OC)ncn1	none (no result: JMJD2A Tudor, HP1b chromo inh, BAZ2B inh)
S=c1[nH]nc(Cc2cccs2)n1-c1ccccc1	JMJD2A Tudor 7.9µM
C#CCOCCOCCOCCNc1nc(N2CCN(C(=O)[C@H]([C@@H](C)CC)n3cc(CCCN=C(N)N)nn3)CC2)nc(N2CCN(C(=O)[C@H](Cc3ccc(O)cc3)n3cc(CCO)nn3)CC2)n1	JMJD2A Tudor inconclusive, G9a block 44.7µM, BAZ2B inh inconclusive
COc1cc(CCc2ccccc2)c(C(=O)O)c(O)c1C/C=C(/C)CCC=C(C)C	JMJD2A Tudor 79µM (no result: Sfp PPTase inh, G9a block, BAZ2B inh)
O=C(Nc1nnc(C2CC2)s1)C1CCCCN1S(=O)(=O)c1ccccc1 (stereo not given)	none
Cc1ccc(C(=O)NC(=S)NNC(=O)c2ccccc2O)cc1	G9a block inconclusive
CCn1c(C)c2c([n+]1CC)CC(C)(C)CC2=O	JMJD2A Tudor 32µM, G9a block 16µM
CCc1ccccc1NC(=O)COc1ccc(C(=S)N2CCCC2)cc1	Sfp PPTase inh inconclusive, JMJD2A Tudor 71µM
O=S(=O)(c1ccc2c(c1)OCCO2)N1CCN(S(=O)(=O)c2ccccc2F)CC1	none (no result: Sfp PPTase inh, G9a block, HP1b chromo inh, BAZ2B inh)
C/C=C/C(=O)OCC(=O)Nc1ccc(OC)c(OC)c1	BAZ2B inh 50µM
Cc1ccc(C)c(N2CCN(C(=O)c3ccc4c(c3)c(C)c(C)n4C)CC2)c1	JMJD2A Tudor 44.7µM, G9a block 31.6µM, HP1b chromo inh inconclusive, BAZ2B inh 35.5µM
CCN(CC)C(=O)COC(=O)c1cc(-c2ccco2)nc2ccccc12	JMJD2A Tudor 56µM, G9a block 4µM, HP1b chromo inh inconclusive, BAZ2B inh 22µM
Cc1csc2nc(CCNS(=O)(=O)c3ccc4c(c3)OCCO4)cn12	G9a block 50.1µM
Cc1cc(Cl)ccc1OCC(=O)N(Cc1ccco1)c1c(N)n(Cc2ccccc2)c(=O)[nH]c1=O	none (no result: Sfp PPTase inh, G9a block, BAZ2B inh)
CCOc1cc(C2NC(=S)NC(C)=C2C(=O)Nc2ccccc2)ccc1O (stereo not given)	none
CC(C)N1C(=O)S/C(=C/c2ccc3c(c2)n(C)c(=O)n3C)C1=O	none
Cc1cc(NC(=O)c2ccc(S(=O)(=O)N3CCOCC3)cc2)nc2c1c(=O)oc1ccccc12	none (no result: JMJD2A Tudor, G9a block, HP1b chromo inh)
O=C(OCc1ccccc1)c1ccc2c(c1)-c1ccccc1C2=O	G9a block 5µM
O=C(C[C@@H]1C/C=C\CCCC(=O)OC[C@@H]2CCCN2C1=O)N[C@H](CO)Cc1ccccc1	none (no result: Sfp PPTase inh, G9a block, BAZ2B inh)
CCOc1ccc(NC(=O)c2ccc3c(SCC(=O)O)c4c(nc3c2)CCCC4)cc1	none
O=C(CSc1ccccn1)Nc1ccc2ccccc2c1	none (no result: JMJD2A Tudor, HP1b chromo inh)
Cc1ccc(CNC(=O)Cn2c(=O)cc(-c3ccccc3)c3c(C)nn(C)c32)cc1	none (no result: Sfp PPTase inh)
Cc1ccc(S(=O)(=O)NC(C)C(=O)N2CCOCCOCCOCCOCC2)cc1 (stereo not given)	G9a block 40µM
CCN1C(=O)[C@H]2[C@@H](c3ccc(-c4ccc(OC)cc4)c(OC)c3)N[C@@](Cc3ccccc3)(C(=O)OC)[C@H]2C1=O	none (no result: Sfp PPTase inh, G9a block, BAZ2B inh)
CC1=C(C(=O)OCc2ccccc2)N2C(=O)[C@@H](NC(=O)COc3ccccc3)[C@H]2SC1	Sfp PPTase inh inconclusive, G9a block inconclusive
O=C(CCc1ccccc1)Nc1ccc(N2CCCCC2)cc1	G9a block 8.9µM
COc1ccccc1/C=C/C=N/n1c(-c2n[nH]c3c2CCC3)n[nH]c1=S	Sfp PPTase inh 22.4µM, JMJD2A Tudor 35.5µM, G9a block 1.41µM, HP1b chromo inh inconclusive
CC(=O)C1=C(O)C(=O)OC1c1ccc(Cl)cc1 (stereo not given)	JMJD2A Tudor 14µM, G9a block 50µM
CCOC(=O)C1CCN(C(c2ccc(SC)cc2)c2c(O)cc(C)n(Cc3ccco3)c2=O)CC1 (stereo not given)	JMJD2A Tudor 56.2µM, G9a block inconclusive (no result: Sfp PPTase inh)
Cc1ccccc1NC(=S)/C(=C(\[O-])c1ccc(C)c([N+](=O)[O-])c1)[n+]1ccccc1	G9a block inconclusive, BAZ2B inh inconclusive
COCc1nnc(NC(=O)C2CC(=O)N(C3CCCC3)C2)s1 (stereo not given)	Sfp PPTase inh inconclusive, G9a block 28µM
O=C(COC(=O)CSc1ccc2ccccc2c1)NC1CC1	G9a block 50.1µM
Cc1cccc(N2C(=O)CC(Sc3ncn[nH]3)C2=O)c1 (stereo not given)	Sfp PPTase inh 56.2µM, JMJD2A Tudor inconclusive, G9a block 7.08µM, HP1b chromo inh inconclusive
CCn1c(SCC(=O)Nc2cc(C)on2)nc2c([nH]c3ccccc32)c1=O	none
CCCN1CCN(C(=S)Nc2ccc(S(N)(=O)=O)cc2)CC1	G9a block inconclusive
O=C(CSc1nnc2n1CCCN2)c1ccc([N+](=O)[O-])cc1	JMJD2A Tudor inconclusive, G9a block 39.8µM
COc1cc(-c2cc(C(=O)Nc3cccc(C(C)=O)c3)c3ccccc3n2)cc(OC)c1OC	none
Cc1ccc(-n2c(SCC(N)=O)nnc2-c2ccc(S(=O)(=O)N3CCCCC3)cc2)c(C)c1	JMJD2A Tudor inconclusive, G9a block 40µM
Nc1nnc(-c2ccc(Cl)c(Cl)c2)s1	G9a block 44.7µM
Cc1nn(Cc2ccccc2)c(C)c1/C=N/NC(=O)c1ccncc1	none
CCOc1ccc(OCC(=O)Nc2nccs2)cc1	G9a block 35µM, BAZ2B inh inconclusive
